PubChem BioAssay AID504389 (National Center for Advancing Translational Sciences (NCATS), 2011)
Inconclusive results are not listed. Active and inactive are the calls of the source. The call rests on the fitted dose curve; in most records, active means well fitted curve in the direction sought with a large enough effect; inconclusive means small, poorly fitted or top-dose-only effect, or effect the other way, or another doubt; inactive means no such curve, though single readings can be large or run the other way.

biological target: Thyrotropin receptor (Homo sapiens) (UniProt P16473); experiment: qHTS Assay for Antagonists of the Thyroid Stimulating Hormone Receptor: SAR for Probe; conditions: HEK293-TSHR, TSH-stimulated cAMP HTRF, 2 h; series mostly up to 57.5 µM; activity change, negative = inhibition: at the top concentration
Sequence (P16473 whole entry, looked up): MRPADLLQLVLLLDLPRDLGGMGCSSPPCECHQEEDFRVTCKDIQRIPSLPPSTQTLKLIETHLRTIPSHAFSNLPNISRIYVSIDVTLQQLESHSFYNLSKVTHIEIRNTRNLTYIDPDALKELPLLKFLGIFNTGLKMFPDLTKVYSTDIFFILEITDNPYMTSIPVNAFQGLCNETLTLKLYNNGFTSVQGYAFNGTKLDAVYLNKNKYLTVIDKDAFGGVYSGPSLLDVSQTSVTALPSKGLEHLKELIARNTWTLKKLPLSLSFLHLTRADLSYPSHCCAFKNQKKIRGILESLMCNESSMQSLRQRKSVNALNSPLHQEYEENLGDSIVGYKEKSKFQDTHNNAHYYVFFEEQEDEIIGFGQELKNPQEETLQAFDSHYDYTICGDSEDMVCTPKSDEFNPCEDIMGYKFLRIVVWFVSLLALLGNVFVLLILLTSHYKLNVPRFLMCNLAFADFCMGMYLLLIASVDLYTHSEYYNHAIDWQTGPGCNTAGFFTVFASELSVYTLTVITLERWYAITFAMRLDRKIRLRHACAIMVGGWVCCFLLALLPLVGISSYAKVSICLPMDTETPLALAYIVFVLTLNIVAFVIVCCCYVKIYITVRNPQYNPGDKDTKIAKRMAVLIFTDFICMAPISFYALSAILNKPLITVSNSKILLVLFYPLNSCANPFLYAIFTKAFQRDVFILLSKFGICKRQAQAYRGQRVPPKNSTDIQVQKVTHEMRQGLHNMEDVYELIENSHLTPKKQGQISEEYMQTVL
From the text: TSH is an alpha/beta heterodimeric glycoprotein hormone secreted from the anterior pituitary gland which belongs to the glycoprotein hormone family. The actions of TSH are mediated by a seven-transmembrane receptor, which upon TSH binding couples preferentially to the G-alpha (s) protein (Gs), resulting in activation of adenylate cyclase and increase in cyclic adenosine 3', 5' monophosphate (cAMP). The TSH receptor (THSR) is mainly expressed in thyroid follicular cells and regulates their growth and function. This cell based assay was conducted on a TSHR transfected HEK 293 cell line, measuring cAMP stimulation using antibody-based Homogeneous Time Resolved Fluorescence (HTRF). Our goal is to identify small molecules that will inhibit (antagonize) the thyroid-stimulating hormone receptor (TSHR), a member of the 7 transmembrane-spanning receptor (7TMR) family of cell surface receptors. TSHR-mediated hyperthyroidism is important in thyroid pathology. The development of small molecule antagonists of TSHR may lead to therapeutic approaches for TSHR-mediated hyperthyroidism caused by constitutively activating mutations or stimulating auto-antibodies associated with Graves' disease. Graves' disease is the leading cause of hyperthyroidism and is caused by autoantibodies that stimulate TSHR (TsAbs) causing thyroid growth and unregulated overproduction of thyroid hormones and existing treatments have liabilities (agranulocytosis). In addition, TSHRs are known to be expressed in multiple extrathyroidal tissues including bone, brain, kidney, testis, fat and cells of the immune system but the role of the TSHR in these tissues is not clear. Therefore, TSHR antagonists/inverse agonists could be used as probes of extrathyroidal TSHR function. Finally, TSHR inverse agonists, which are a subclass of antagonists that inhibit agonist-independent (or basal or constitutive) TSHR signaling, could be used to inhibit TSH-independent signaling in patients with recurrent or metastatic thyroid cancer who are receiving thyroid hormone to suppress TSH. The present assay presents confirmation data for analogues of series of interest in the primary screening assay.
An anti cAMP antibody contains a fluorescent cryptate tag (excitation 337 nm; emission 620 nm) and the acceptor is cAMP-d2 (excitation 620 nm; emission 665 nm). When antibody and cAMP-d2 interact and are excited by a 337 nm light, a FRET occurs resulting in emission at 665 nm. The assay is competition between cAMP-d2 and cAMP (from the cell lysate). The homogeneous protocol allows for one step dispense after stimulation that is automation friendly. Step, Parameter, Value, Description 1, Cells, 3 uL, 2000 TSHR freshly harvested cells/well 1536 TC treated White solid bottom plate (Cells resuspended in 10 mM HEPES buffered HBSS and 70 uM RO 20-1724) 2, Compound, 23 nL, Libraries and controls 3, Compound, 1 uL, EC80 TSH (4 nM final) 4, Time, 2 hours, 37C 5, Reagent, 2 uL, cAMP antibody diluted 1:20 in lysis buffer 6, Time, 30 minutes, Room temperature 7, Detector, HTRF settings, Viewlux

SMILES	activity change, negative = inhibition	Potency
COc1ccc(CN(Cc2ccccc2)C(=O)c2ccc(NC(C)=O)cc2)cc1COc1ccc(NC(C)=O)cc1	6.21% (inactive)	–
COc1cc(C2Nc3ccccc3C(=O)N2Cc2ccccc2)ccc1OCc1ccc(NC(C)=O)cc1 (stereo not given)	0.705% (inactive)	–
COc1ccc(C2Nc3ccccc3C(=O)N2CCCN(C)C)cc1COc1c(C)cc(NC(C)=O)cc1C (stereo not given)	-1.88% (inactive)	–
COc1ccc(C2Nc3ccccc3C(=O)N2Cc2ccco2)cc1COc1ccccc1C (stereo not given)	-6.42% (inactive)	–
COc1ccc(CN2C(=O)N(c3ccccc3)C(=O)C2c2ccccc2)cc1COc1ccc(NC(C)=O)cc1 (stereo not given)	0.387% (inactive)	–
COc1ccc(C2Nc3ccccc3C(=O)N2CCCN(C)C)cc1COc1ccc(NC(C)=O)cc1 (stereo not given)	1.85% (inactive)	–
Cc1cccc(C)c1OCc1cccc(C2Nc3ccccc3C(=O)N2Cc2ccco2)c1 (stereo not given)	–	32.6 µM (active)
COc1ccc(C2Nc3ccccc3C(=O)N2Cc2ccncc2)cc1COc1c(C)cc(NC(C)=O)cc1C (stereo not given)	-2.14% (inactive)	–
COc1ccc(C2Nc3ccccc3C(=O)N2Cc2ccccn2)cc1COc1c(C)cccc1C (stereo not given)	-8.52% (inactive)	–
COc1ccc(C2Nc3ccccc3C(=O)N2Cc2ccccc2)cc1COc1ccc(Cl)cc1 (stereo not given)	0.804% (inactive)	–
COc1ccc(CN2C(=O)c3ccccc3NC2c2ccc(OC)c(COc3c(C)cc(NC(C)=O)cc3C)c2)cc1 (stereo not given)	-1.26% (inactive)	–
COc1ccc(OCc2cc(C3Nc4ccccc4C(=O)N3Cc3ccccc3)ccc2OC)cc1 (stereo not given)	0.228% (inactive)	–
COc1ccc(CN(Cc2ccccc2)C(=O)CN2CCN(C)CC2)cc1COc1ccc(NC(C)=O)cc1	2.86% (inactive)	–
COc1ccc(C2Nc3ccccc3C(=O)N2Cc2ccc3c(c2)OCO3)cc1COc1c(C)cc(NC(C)=O)cc1C (stereo not given)	-4.42% (inactive)	–
COc1ccc(C2NC(=O)c3ccccc3N2)cc1COc1c(C)cc(NC(C)=O)cc1C (stereo not given)	-2.55% (inactive)	–
COc1ccc(C2Nc3cccc(O)c3C(=O)N2Cc2ccco2)cc1COc1c(C)cc(NC(C)=O)cc1C (stereo not given)	-5.28% (inactive)	–
COc1ccc(C2Nc3ccccc3C(=O)N2Cc2ccccc2)cc1COc1c(C)cccc1C (stereo not given)	-8.19% (inactive)	–
COc1ccc(C2Nc3ccccc3C(=O)N2Cc2cccs2)cc1COc1c(C)cc(NC(C)=O)cc1C (stereo not given)	-13.2% (inactive)	–
COc1ccc(C(=O)O)cc1COc1ccc(NC(C)=O)cc1	1.98% (inactive)	–
COc1ccc(O)c(-c2nc3ccccc3c(=O)n2Cc2ccccc2)c1	2.81% (inactive)	–

SMILES	activity change, negative = inhibition	Potency
COc1ccc(C2Nc3cccc(OC)c3C(=O)N2Cc2ccco2)cc1COc1c(C)cc(NC(C)=O)cc1C (stereo not given)	-4.71% (inactive)	–
COc1ccc(C2Nc3ccccc3C(=O)N2Cc2cccs2)cc1COc1c(C)cccc1C (stereo not given)	-18.8% (inactive)	–
COc1ccc(CN(Cc2ccccc2)S(=O)(=O)c2ccccc2)cc1COc1ccc(NC(C)=O)cc1	1.9% (inactive)	–
COc1ccc(C2Nc3ccccc3C(=O)N2Cc2ccco2)cc1COc1ccc([N+](=O)[O-])cc1 (stereo not given)	1.43% (inactive)	–
COc1ccc(C=O)cc1COc1ccc(NC(C)=O)cc1	-1.52% (inactive)	–
COCCN1C(=O)c2ccccc2NC1c1ccc(OC)c(COc2c(C)cc(NC(C)=O)cc2C)c1 (stereo not given)	–	46.1 µM (active)
COc1ccc(C2Nc3ccccc3C(=O)N2Cc2ccco2)cc1 (stereo not given)	1.84% (inactive)	–
Nc1ccccc1C(=O)NCc1ccco1	1.62% (inactive)	–
COc1cccc(CCN2C(=O)c3ccccc3NC2c2ccc(OC)c(COc3c(C)cc(NC(C)=O)cc3C)c2)c1 (stereo not given)	-3.34% (inactive)	–
COc1ccc(C2Nc3ccccc3C(=O)N2Cc2ccccc2)cc1COc1ccc(NC(=O)c2ccccc2)cc1 (stereo not given)	1.27% (inactive)	–
COc1cccc(CN2C(=O)c3ccccc3NC2c2ccc(OC)c(COc3c(C)cc(NC(C)=O)cc3C)c2)c1 (stereo not given)	-4.12% (inactive)	–
COc1ccc(C2Nc3ccccc3C(=O)N2Cc2ccccc2)cc1COc1c(C)cc(NC(C)=O)cc1C (stereo not given)	-2.91% (inactive)	–
COc1ccc(C2Nc3ccccc3C(=O)N2CCO)cc1COc1ccc(NC(C)=O)cc1 (stereo not given)	6.37% (inactive)	–
COc1ccc(O)c(C2Nc3ccccc3C(=O)N2Cc2ccccc2)c1 (stereo not given)	2.33% (inactive)	–
COc1ccc(C2Nc3ccccc3C(=O)N2Cc2cccc(OC)c2OC)cc1COc1c(C)cc(NC(C)=O)cc1C (stereo not given)	-4.15% (inactive)	–
COc1ccc(C2Nc3ccccc3C(=O)N2Cc2ccco2)cc1COc1ccccc1 (stereo not given)	-5.86% (inactive)	–
COc1ccc(C2Nc3ccccc3C(=O)N2CCO)cc1COc1c(C)cc(NC(C)=O)cc1C (stereo not given)	-4.88% (inactive)	–
COc1ccc(C2Nc3ccccc3C(=O)N2Cc2ccccc2)cc1COc1cccc(C)c1 (stereo not given)	0.0298% (inactive)	–
COc1ccc(C2Nc3ccccc3C(=O)N2Cc2ccco2)cc1COc1c(C(C)C)cccc1C(C)C (stereo not given)	-9.22% (inactive)	–
COc1ccc(C2Nc3ccccc3C(=O)N2Cc2ccco2)cc1COc1c(C)cc(NC(C)=O)cc1C (stereo not given)	–	36.6 µM (active)
